# Hits are enriched below; roughly 15% of the tested compounds scored in any of these assays.
# TDP1 cell CPT: qHTS for Inhibitors of human tyrosyl-DNA phosphodiesterase 1 (TDP1): qHTS in cells in presence of CPT; chicken DT40 Tdp1-/-;hTDP1 cells + 20 nM CPT, ATP luminescence, 48 h; Potency, µM (top dose mostly 46.2 µM), actives largely listed as inhibitors; actives 12% (n = 420,000); also: nearly all actives have a fitted effect of over 55% in size
#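 Chicken DT40 Tdp1-/- cells complemented with human TDP1, 400 cells/well, exposed to compounds plus 20 nM camptothecin for at least 48 h at 37 C; viability read as ATP content by CellTiter-Glo luminescence.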
# TDP1 cell noCPT: qHTS for Inhibitors of human tyrosyl-DNA phosphodiesterase 1 (TDP1): qHTS in cells in absence of CPT. actives 15% (n = 420,000). Potency, µM (titrated, usually from 46.2 µM), usual class: inhibitors. DT40 Tdp1-/- hTDP1 cells, no CPT, ATP luminescence, 48 h; also: nearly all actives have a fitted effect of over 55% in size
#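 Luminescent ATP content (CellTiter-Glo) served as the growth readout. Knockout chicken DT40 cells expressing human TDP1 were exposed to compounds without camptothecin for a minimum 48 hr at 37 °C.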
# 12-LOX inh: Primary qHTS assay for inhibitors of human arachidonate 12S-lipoxygenase (ALOX12): Round 2. actives 1.1% (n = 580,000). purified 12hLO, xylenol orange hydroperoxide absorbance. Potency, µM (doses to about 108 µM), hits mostly inhibitors
# Target sequence (P18054 whole entry, looked up): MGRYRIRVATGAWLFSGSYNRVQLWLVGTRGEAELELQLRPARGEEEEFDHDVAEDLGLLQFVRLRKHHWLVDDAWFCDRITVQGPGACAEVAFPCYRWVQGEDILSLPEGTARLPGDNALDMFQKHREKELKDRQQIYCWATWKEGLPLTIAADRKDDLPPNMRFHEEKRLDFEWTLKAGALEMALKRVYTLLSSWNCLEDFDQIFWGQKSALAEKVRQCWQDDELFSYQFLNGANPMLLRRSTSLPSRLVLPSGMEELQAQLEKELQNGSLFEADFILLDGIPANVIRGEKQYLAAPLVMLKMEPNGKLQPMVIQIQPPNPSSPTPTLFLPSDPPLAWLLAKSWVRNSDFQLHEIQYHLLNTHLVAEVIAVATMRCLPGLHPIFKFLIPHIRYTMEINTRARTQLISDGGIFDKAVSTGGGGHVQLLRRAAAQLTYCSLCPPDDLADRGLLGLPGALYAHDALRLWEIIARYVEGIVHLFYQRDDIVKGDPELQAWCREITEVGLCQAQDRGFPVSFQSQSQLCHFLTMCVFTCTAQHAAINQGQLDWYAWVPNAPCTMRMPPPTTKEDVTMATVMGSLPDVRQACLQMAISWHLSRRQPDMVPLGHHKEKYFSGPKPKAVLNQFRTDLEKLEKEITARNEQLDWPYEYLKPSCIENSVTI
#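 Purified human 12hLO (150 nM final) in 25 mM Hepes, 0.01% Triton X-100, pH 7.0 was preincubated 15 min at room temperature with compound. Then 40 uM arachidonic acid was added, 30 min. Hydroperoxide was read by Fe-XO absorbance ratio 573/405 nm.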
# ELG1 repair inh: qHTS screen for small molecules that inhibit ELG1-dependent DNA repair in human embryonic kidney (HEK293T) cells expressing luciferase-tagged ELG1. HEK293T ELG1-luciferase reporter, luminescence, 16 h; DNA damage induced by 5-fluorouridine. Potency, µM (highest dose often 46.1 µM), usual class: inhibitors. actives 2.3% (n = 330,000). AID 504467, 2011; also: nearly all actives have a fitted effect of over 55% in size
#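 5-Fluorouridine DNA damage + compound/DMSO, 2,000 cells/well, 16 h, 37 °C/5% CO2. ONE-Glo, 30 min RT, luminescence. Readout = decrease in reporter signal.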
# VP16 counter: VP16 counterscreen qHTS for inhibitors of ROR gamma transcriptional activity; Drosophila S2 Gal4-VP16 UAS-luciferase, luminescence, 20 h; Potency, µM (doses to about 53.6 µM), most hits filed as inhibitors; actives 3.5% (n = 310,000); AID 2546, 2010;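 also: Gal4-VP16 expression switched on by copper sulfate through the metallothionein promoter; nearly all actives have a fitted effect of over 50% in size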
# RORg inh: qHTS for inhibitors of ROR gamma transcriptional activity. actives 5.4% (n = 310,000). Potency, µM (series often up to 53.6 µM), actives largely listed as inhibitors. AID 2551, 2010. Nuclear receptor ROR-gamma (Mus musculus), P51450. Drosophila S2 Gal4-RORgamma UAS-luciferase reporter, 20 h; also: nearly all actives have a fitted effect of over 60% in size
#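 Read-out: Photinus luciferase luminescence; inhibitors lower reporter signal. Insect Schneider cells with Gal4-ROR gamma fusion under metallothionein promoter, UAS reporter; 700 uM final copper sulfate induction, 20 hr, ambient temperature.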
# Numbers stand for hits; n = inactive; u = inconclusive; x = no result given; [ ] = dose if it differs, or a comment. Calls follow the shape of the dose curve; as a rule, active = well fitted curve in the direction sought with a large enough effect; inconclusive = small, poorly fitted or top-dose-only effect, or another doubt; inactive = no such curve, though single readings can be large; an effect the other way counts as inactive or inconclusive.
SMILES,TDP1 cell CPT,TDP1 cell noCPT,12-LOX inh,ELG1 repair inh,VP16 counter,RORg inh
CCOC(=O)C1CCN(Cc2ccc(C(=O)OC)cc2)CC1,n,n,u,n,n,n
O=C(Cn1nc(N2CCN(c3ccccc3)CC2)ccc1=O)Nc1ccc(F)c(Cl)c1,x,x,n,x,x,x
O=C(Nc1nc2c(s1)CCCC2)c1cc(-c2ccccc2)nc2ccccc12,u,u,n,n,u,u
C#CCNC(=O)C[C@@H]1C[C@@]2(C(=O)OCC)CCC=C2N(Cc2ccc(Cl)cc2Cl)C1=O,u,23µM,u,x,x,x
CC(C)NC(=O)COc1ccc(Cl)cc1Cl,u,n,n,n,n,n
O=C(c1cc(-c2ccc(Br)cc2)n[nH]1)N1CCN(S(=O)(=O)c2ccc(Br)cc2)CC1,14.6µM,16.4µM,n,x,x,x
CC(=O)Nc1ccc(S(=O)(=O)Nc2cc(-c3cn4ccccc4n3)ccc2C)cc1,u,20.6µM,n,x,x,x
COc1cc(-c2[nH]ncc2CN2CCN(Cc3cccs3)CC2)cc(OC)c1OC,18µM,21µM,n,n,n,n
CCOC(=O)C(C)Oc1ccc2c(-c3ccccc3)cc(=O)oc2c1C (configuration not stated),x,x,n,x,x,x
Cc1nn2cc(-c3cccc(Cl)c3)cnc2c1Br,u,5.8µM,n,u,n,n
CCOC(=O)c1sc2nc(CSc3ccccc3)nc(NCCN(C)C)c2c1C,16µM,u,n,n,n,n
O=C(c1ccccc1F)N1CCC2(CC1)CCN(Cc1cccs1)c1ccccc1O2,x,x,n,x,x,x
O=C(NNC(=O)c1ccccc1OCC1CCCO1)c1cc2ccccc2cc1O (configuration not stated),x,x,n,x,x,x
COc1ccc(-c2nc(-c3ccccc3)c(-c3ccc(O)cc3)[nH]2)cc1,13µM,8.2µM,u,x,x,x
COc1cc2cc(CN(CCN3CCCC3)C(=O)Nc3ccc(F)cc3)c(=O)[nH]c2cc1OC,u,u,n,n,n,n
O=C(CCc1conc1-c1ccc(F)cc1)NCC1CCCO1 (configuration not stated),x,x,n,x,x,x
O=C(NCC(=O)N1CCCCC1)c1sc2ccccc2c1Cl,n,n,n,u,x,x
Cc1cccc(C)c1NC(=S)N(CCN(C)C)Cc1cccs1,n,n,u,n,n,10µM
COC(=O)c1ccccc1NC(=S)NC(NC(=O)COc1ccccc1)C(Cl)(Cl)Cl (configuration not stated),n,n,u,n,u,5.6µM
Cn1c(=O)c2c(n3cnnc13)-c1ccccc1CC21CCCC1,u,14.6µM,n,u,n,u
Oc1c(Br)cc(Br)cc1CNc1cccc2cccnc12,16.4µM,u,14.1µM,u,8.91µM,14.1µM
O=C(c1ccccc1F)N1CCCC(c2nc3ccccc3o2)C1 (configuration not stated),x,x,n,x,x,x
Cc1occc1C(=O)Nc1ccc(S(N)(=O)=O)cc1,23µM,u,n,n,n,n
CCCc1nc2ccc(C(=O)OC)cn2c1Cc1cccc(F)c1,u,u,n,x,x,x
COCCCNC(=O)c1ccc2c(c1)N(Cc1ccccc1)C(=O)c1ccccc1S2,n,n,n,x,x,x
SMILES,TDP1 cell CPT,TDP1 cell noCPT,12-LOX inh,ELG1 repair inh,VP16 counter,RORg inh
COC(=O)C1CCN(C(=O)Cc2c(OC)ccc3cc(Br)ccc23)CC1,18µM,u,n,u,u,n
CSc1nc2sc3c(c2c(=O)n1C)CCC(C)C3 (configuration not stated),n,u,n,u,u,n
COc1ccc(C(=O)/C(=C\c2ccc(Cl)cc2)c2nc3ccccc3o2)cc1,x,x,n,x,x,x
Clc1ccc2nc(-c3cccc(Br)c3)cn2c1,x,x,13µM,x,x,x
CCOC(=O)N1CCN(c2cc(N3CCOCC3)c(F)cc2[N+](=O)[O-])CC1,n,u,n,n,n,n
C=CCn1c(SCC(=O)c2cc(C)n(C(C)COC)c2C)nc2sc(C)c(C)c2c1=O (configuration not stated),u,18µM,n,u,n,u
O=C(NCCC1=CCCCC1)c1ccc2c(c1)N(Cc1ccc(F)cc1)C(=O)c1ccccc1S2(=O)=O,21µM,7.3µM,n,x,x,x
Fc1ccccc1/C=N/N1CCN(Cc2ccccc2Cl)CC1,u,u,13µM,u,n,n
Nc1[nH]c(C(=O)c2ccccc2)c(-c2ccccc2C(F)(F)F)c1C(=O)c1cccs1,23µM,23µM,n,x,x,x
COc1ccc2c(c1)-c1c(ssc1=S)C(C)(C)N2S(=O)(=O)c1ccc(C)cc1,15µM,5.2µM,u,n,n,8.9µM
Cc1ccccc1-c1nc2cc(NC(=O)/C=C/c3ccco3)ccc2o1,x,x,25.1µM,x,x,x
Cc1ccc(Nc2cc(C)c3c(O)cccc3n2)cc1C,21µM,15µM,u,u,10µM,u
CCOC(=O)C1=CCC(c2cccc3ccccc23)N(S(=O)(=O)c2ccc(C)cc2)C1 (configuration not stated),15µM,18µM,n,x,x,x
CC(CO)(CO)NC(=O)COc1cc(O)c2c(=O)cc(-c3ccccc3)oc2c1,x,x,n,x,x,x
COc1ccc(-n2c(NN)nc3sc4c(c3c2=O)CCCC4)cc1,n,u,n,n,n,u
Cc1nn(CC(=O)Nc2ccc(NC(=O)CC(C)C)cc2)c(=O)c2ccccc12,x,x,n,x,x,x
COc1ccccc1CN1CC[C@H]2COC(=O)N2c2cc(F)ccc2C1,x,x,n,x,x,x
COc1ccc(CNC(=O)[C@H]2O[C@H](CCN3CCCC3)CC[C@@H]2O)cc1,x,x,n,x,x,x

# Screening results deposited in PubChem by National Center for Advancing Translational Sciences (NCATS).
